Data on 13 molecules can be found in PubChem BioAssay (NCI).

The structures appear in SMILES notation. About 83,000 compounds went through this panel and 20% of them were active in at least one assay; those are over-represented in the sample as a whole.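 Interpretation: 100, growth as untreated; towards 0, rising growth inhibition; 0, no net growth; 0 to -100, cell death. Compounds scoring below 10 were considered active.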 Values without a mark were called inactive. Activity calls are given as the source filed them.

In the experiment the test system is HL-60(TB) leukemia. The experiment is described as follows: NCI-60 one-dose screen, 48 h (100 = growth as untreated, 0 = no growth, -100 = all killed). Particulars: 10 µM unless noted.
`Cc1ccc(-c2cc(C(=O)N=Nc3c(O)[nH]c4ccccc34)c3ccccc3n2)cc1`: the growth is 28.2%.

For the molecule `COc1ccsc1/C=N/NC(=O)c1[nH]c2ccc(Br)cc2c1-c1ccccc1`, the growth is -33.3% (active). The figure for `C[C@H](Nc1nc(NCCc2ccccc2)nc2ccccc12)c1ccccc1` is -48.2% (active); for `COc1nccnc1NS(=O)(=O)c1ccc(NC2=C(Cl)C(=O)c3nc(C)ccc3C2=O)cc1` it is 100%.

For the molecule `COc1cccc(NC(=O)c2ccc(NC(=O)CCl)s2)c1`, the growth is -28.2% (active). Consider `COc1cc2c3c(n(CCCN4CCOCC4)c(=O)c2cc1OC)-c1nc2c(cc1C3=O)OCO2`, for which the growth is 65.2%. The figure for `CC1CCc2c(sc3nc(SCC(=O)c4cccc([N+](=O)[O-])c4)n(-c4ccccc4)c(=O)c23)C1` (stereo not drawn) is 87.1%. The figure for `COc1ccc2[nH]c(O)c(N=Nc3nc(-c4ccc(C#N)cc4)cs3)c2c1` is 84.4%. The figure for `C#CCOc1cc(N(CC)CC)ccc1C(C(=O)NC(C)(C)C)N(C(=O)C1CCc2cc(F)ccc2O1)c1ccc(F)c(Cl)c1` (stereo not drawn) is 27.2%; for `O=C(c1ccc(O)cc1)C1[C@H](c2ccc(Br)cc2)[C@@H](c2ccccc2)NC12C(=O)Nc1ccc(Br)cc12` (stereo partly drawn) it is 12.5%. As for `CCOc1ccc(-c2cc(-c3cc(C(C)C)c(O)cc3C)nn2-c2ccc(S(N)(=O)=O)cc2)cc1`, the growth was 9.77% (active). The figure for `O=C1CC(Sc2n[nH]c(-c3ccncc3)n2)C(=O)N1c1ccc(Br)cc1` (stereo not drawn) is 101%; for `C=CCn1c(O)c(N=Nc2nc(-c3cc4ccccc4oc3=O)cs2)c2ccccc21` it is 111%.
